ΔTm data for 25 molecules are collected here from ChEMBL document CHEMBL5308504, “Tm Shift (DSF) assay results for EUbOPEN Chemogenomics Library” (2023).

Common to all, as to settings: Compound concentration 20.0 uM, Protein concentration 2.0 uM, Result type QC Liability
Assay [1] has as its target Tyrosine-protein kinase ABL1 (Homo sapiens) (UniProt P00519).
Assay [2] has as its target Cyclin-dependent kinase 2 (Homo sapiens) (UniProt P24941).
Assay [3] deals with Casein kinase I isoform delta (Homo sapiens) (UniProt P48730).
Sequence of Casein kinase I isoform delta (Homo sapiens) (P48730 whole entry, looked up, canonical isoform): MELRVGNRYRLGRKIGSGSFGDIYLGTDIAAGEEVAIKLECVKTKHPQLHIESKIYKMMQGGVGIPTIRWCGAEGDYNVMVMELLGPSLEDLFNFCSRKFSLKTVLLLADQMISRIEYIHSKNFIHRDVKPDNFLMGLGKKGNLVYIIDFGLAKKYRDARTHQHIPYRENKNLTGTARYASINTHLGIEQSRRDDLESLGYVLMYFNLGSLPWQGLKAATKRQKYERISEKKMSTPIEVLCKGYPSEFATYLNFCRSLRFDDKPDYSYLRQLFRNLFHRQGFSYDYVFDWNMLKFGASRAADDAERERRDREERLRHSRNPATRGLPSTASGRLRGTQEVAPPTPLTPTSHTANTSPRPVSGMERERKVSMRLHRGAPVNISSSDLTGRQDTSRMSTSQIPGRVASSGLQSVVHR
Assay [4] addresses Glycogen synthase kinase-3 beta (Homo sapiens) (UniProt P49841).
Assay [5] addresses Mitogen-activated protein kinase 1 (Homo sapiens) (UniProt P28482).
The target of assay [6] is T1, Aurora kinase A (Homo sapiens) (UniProt O14965).
T1 sequence (whole entry): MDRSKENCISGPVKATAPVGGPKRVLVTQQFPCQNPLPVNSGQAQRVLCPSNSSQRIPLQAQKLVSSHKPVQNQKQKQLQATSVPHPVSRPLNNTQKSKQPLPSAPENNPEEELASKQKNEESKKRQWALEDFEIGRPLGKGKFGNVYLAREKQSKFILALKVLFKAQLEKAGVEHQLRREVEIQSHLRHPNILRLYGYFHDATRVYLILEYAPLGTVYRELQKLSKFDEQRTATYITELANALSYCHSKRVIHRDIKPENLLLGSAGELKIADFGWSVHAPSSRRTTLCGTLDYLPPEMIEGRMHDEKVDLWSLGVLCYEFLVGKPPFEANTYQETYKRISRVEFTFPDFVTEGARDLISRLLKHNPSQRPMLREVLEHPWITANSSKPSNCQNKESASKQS

Sequence of Tyrosine-protein kinase ABL1 (Homo sapiens) (P00519 whole entry): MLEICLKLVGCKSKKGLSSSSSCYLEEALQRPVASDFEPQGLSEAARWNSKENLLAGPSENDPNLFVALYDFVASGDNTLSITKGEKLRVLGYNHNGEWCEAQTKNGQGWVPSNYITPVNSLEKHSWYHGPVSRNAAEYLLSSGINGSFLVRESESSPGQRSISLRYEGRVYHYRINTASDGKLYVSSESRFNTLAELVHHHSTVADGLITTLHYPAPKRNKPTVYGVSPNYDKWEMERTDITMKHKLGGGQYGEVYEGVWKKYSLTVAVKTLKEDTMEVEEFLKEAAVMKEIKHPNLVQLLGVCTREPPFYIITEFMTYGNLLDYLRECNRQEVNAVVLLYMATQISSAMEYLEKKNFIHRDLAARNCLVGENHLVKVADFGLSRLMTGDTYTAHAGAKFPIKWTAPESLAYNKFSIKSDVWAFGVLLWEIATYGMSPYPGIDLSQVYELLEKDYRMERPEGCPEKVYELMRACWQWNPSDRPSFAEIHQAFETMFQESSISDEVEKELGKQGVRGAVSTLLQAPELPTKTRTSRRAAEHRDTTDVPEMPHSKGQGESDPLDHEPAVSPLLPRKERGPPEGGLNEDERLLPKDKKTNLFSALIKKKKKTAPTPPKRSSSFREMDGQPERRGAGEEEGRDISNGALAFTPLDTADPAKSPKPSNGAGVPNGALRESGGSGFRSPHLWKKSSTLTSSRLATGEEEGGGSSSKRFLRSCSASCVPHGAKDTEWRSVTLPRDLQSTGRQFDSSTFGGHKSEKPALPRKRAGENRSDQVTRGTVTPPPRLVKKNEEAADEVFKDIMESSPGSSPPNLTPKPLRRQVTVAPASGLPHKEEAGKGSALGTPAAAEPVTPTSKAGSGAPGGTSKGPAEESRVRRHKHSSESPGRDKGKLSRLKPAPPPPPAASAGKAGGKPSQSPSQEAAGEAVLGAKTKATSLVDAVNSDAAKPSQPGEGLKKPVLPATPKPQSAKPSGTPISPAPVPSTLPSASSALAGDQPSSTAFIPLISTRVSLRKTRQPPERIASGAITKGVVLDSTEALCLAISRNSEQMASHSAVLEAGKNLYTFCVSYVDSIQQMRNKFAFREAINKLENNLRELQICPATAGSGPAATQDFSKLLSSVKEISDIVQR
Sequence of Glycogen synthase kinase-3 beta (Homo sapiens) (P49841 whole entry, looked up): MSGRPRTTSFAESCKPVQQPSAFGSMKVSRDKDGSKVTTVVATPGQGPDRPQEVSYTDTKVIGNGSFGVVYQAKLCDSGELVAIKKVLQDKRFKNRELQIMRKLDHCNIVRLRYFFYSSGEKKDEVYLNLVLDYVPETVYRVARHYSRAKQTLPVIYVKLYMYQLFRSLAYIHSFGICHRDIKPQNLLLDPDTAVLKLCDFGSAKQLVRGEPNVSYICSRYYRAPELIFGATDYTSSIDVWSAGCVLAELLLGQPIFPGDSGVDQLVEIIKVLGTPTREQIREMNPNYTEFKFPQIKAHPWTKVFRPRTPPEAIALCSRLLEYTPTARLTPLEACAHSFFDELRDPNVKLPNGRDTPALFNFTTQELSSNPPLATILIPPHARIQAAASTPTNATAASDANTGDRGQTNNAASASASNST
Sequence of Mitogen-activated protein kinase 1 (Homo sapiens) (P28482 whole entry): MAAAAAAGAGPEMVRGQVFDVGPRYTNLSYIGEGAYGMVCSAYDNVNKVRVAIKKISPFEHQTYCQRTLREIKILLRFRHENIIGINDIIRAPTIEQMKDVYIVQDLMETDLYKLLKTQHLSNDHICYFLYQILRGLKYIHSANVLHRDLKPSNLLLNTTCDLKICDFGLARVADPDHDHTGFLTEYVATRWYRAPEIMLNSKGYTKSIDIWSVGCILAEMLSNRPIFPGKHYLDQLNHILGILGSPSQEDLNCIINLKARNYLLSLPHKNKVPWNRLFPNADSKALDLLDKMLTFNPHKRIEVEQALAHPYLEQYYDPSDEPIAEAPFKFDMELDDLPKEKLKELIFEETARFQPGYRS

As for `Cc1[nH]nc(C(F)(F)F)c1Cc1sc2c(c1C(=O)N1C[C@](C)(O)CO1)c(=O)n(C)c(=O)n2C(C)C`, the ΔTm (usually the shift of the melting midpoint relative to a reference) in assay [1] was 0.24 °C; in assay [2], 0.67 °C; in assay [3], -0.27 °C; in assay [4], 0.32 °C; in assay [5] it was 0.23 °C; in assay [6] it was -0.32 °C.

As for `O=C(NCCS(=O)(=O)c1ccc(C(F)(F)F)cn1)c1ccc(Cl)cc1`, the ΔTm in assay [1] was 0 °C; in assay [2], 0.73 °C; in assay [3], 0.23 °C; in assay [4] it was -1.08 °C; in assay [5], 0.3 °C; in assay [6] it was -0.52 °C.

Take `COc1cc2c(NC3CCN(C(C)C)CC3)nc(C3CCCCC3)nc2cc1OCCCN1CCCC1`: the ΔTm was 0.15 °C in assay [1]; 0.9 °C in assay [2]; 0.11 °C in assay [3]; -0.55 °C in assay [4]; 0.32 °C in assay [5]; 0.5 °C in assay [6].

Take `O=C(O)CCn1c2c(c3ccccc31)C[C@H](NS(=O)(=O)c1ccc(F)cc1)CC2`: the ΔTm is 1.15 °C in assay [1]; 1.26 °C in assay [2]; 0.09 °C in assay [3]; 0.24 °C in assay [4]; 0.28 °C in assay [5]; -0.02 °C in assay [6].

In the case of `CN[C@@H]1CC[C@@H](c2ccc(Cl)c(Cl)c2)c2ccccc21`, the ΔTm in assay [1] was -0.02 °C; in assay [2], 0.01 °C; in assay [3], 0.01 °C; in assay [4], -0.7 °C; in assay [5], 0 °C; in assay [6], -0.47 °C.

As to `C/C(=C\C(=O)Nc1ccccc1C(=O)O)c1ccc2ccccc2c1`, the ΔTm in assay [1] is -0.72 °C; in assay [2] it was -0.23 °C; in assay [3], 0.09 °C; in assay [4], 0 °C; in assay [5] it was 0.8 °C; in assay [6], 1.85 °C.

For `Nc1ncnc2[nH]c(-c3ccccc3)nc12`, the ΔTm in assay [1] was found to be 3.48 °C; in assay [2] it was 0.92 °C; in assay [3] it was 0.73 °C; in assay [4], 1.04 °C; in assay [5], 0.38 °C; in assay [6] it was 0.6 °C.

On to `CO[C@H]1CC[C@H](N(c2cc(F)c(Oc3ncc(Cn4nccn4)cc3C(F)(F)F)cc2C(=O)O)C(=O)[C@H]2CC[C@H](C)CC2)CC1`, for which the ΔTm in assay [1] was -0.55 °C; in assay [2], -0.98 °C; in assay [3], -0.04 °C; in assay [4], -1.43 °C; in assay [5], 0.48 °C; in assay [6], -0.75 °C.

Regarding `Cc1cnc(Nc2ccc(C(=O)N3CCN(C)CC3)cc2)nc1N[C@@H]1CCC[C@@H]1C(N)=O`, the ΔTm in assay [1] is 5.89 °C; in assay [2], 6.47 °C; in assay [3], 0.27 °C; in assay [4] it was 3.07 °C; in assay [5], 1.68 °C; in assay [6] it was 14.7 °C.

With `CN(C)[C@H]1CCN(c2cc(C(F)(F)F)c(C#N)c(Nc3cccc(CCC(=O)O)c3)n2)C1`, the ΔTm in assay [1] was -0.06 °C; in assay [2], 0.28 °C; in assay [3], 0.14 °C; in assay [4] it was 0.08 °C; in assay [5], 0.58 °C; in assay [6] it was 0.51 °C.

Take `Cn1c(C(=O)N[C@@H](CO)c2ccc(C(=O)O)cc2)cc2cc(Cl)ccc21`: the ΔTm was -0.2 °C in assay [1]; 0.54 °C in assay [2]; 0.58 °C in assay [3]; 0.38 °C in assay [4]; -0.04 °C in assay [5]; 0.34 °C in assay [6].

For `CC1(C)C[C@@H]1C(=O)N/C(=C\CCCCSC[C@H](N)C(=O)O)C(=O)O`, the ΔTm in assay [1] is 0.34 °C; in assay [2], 0.8 °C; in assay [3] it was -0.09 °C; in assay [4], 0.21 °C; in assay [5] it was -0.39 °C; in assay [6] it was -0.41 °C.

As for `Cc1ccc(-c2cn3nc(C(=O)NC4(c5ccc(F)cc5)CN(C)C4)c(C(C)C)c3c(=O)[nH]2)cc1C`, the ΔTm in assay [1] was -0.12 °C; in assay [2] it was 0.03 °C; in assay [3] it was 0.69 °C; in assay [4], -0.83 °C; in assay [5], 0.08 °C; in assay [6] it was 0.49 °C.

As to `CCOCCn1cc(C(=O)Nc2ccc(-n3nc(-c4cccnc4)cc3C(F)(F)F)cn2)ccc1=O`, the ΔTm was 0.3 °C in assay [1]; -1.4 °C in assay [2]; 0.33 °C in assay [3]; -0.71 °C in assay [4]; -0.58 °C in assay [5]; 0.16 °C in assay [6].

Consider `Cc1nn(C)c(COc2ccc(N3CCN(S(=O)(=O)N(C)C)CC3)cc2)c1-c1cccc2c(CCCOc3cccc4ccccc34)c(C(=O)O)n(CCN3CCOCC3)c12`, for which the ΔTm was 0.04 °C in assay [1]; 0.39 °C in assay [2]; -0.73 °C in assay [3]; 0 °C in assay [4]; -0.31 °C in assay [5]; 0.6 °C in assay [6].

For `O=C1COc2cc(C(=O)N(Cc3ccc(C(=O)Nc4ccncn4)cc3)C3CC3)ccc2N1`, the ΔTm in assay [1] is 0.5 °C; in assay [2], 0.47 °C; in assay [3] it was -0.01 °C; in assay [4], -0.19 °C; in assay [5], 0.31 °C; in assay [6], 0.08 °C.

Take `C[C@@H]1CC(=O)N(C2CC2)N=C1c1ccc(NC(=O)N2Cc3ccncc3C2)cc1`: the ΔTm in assay [1] was 0.36 °C; in assay [2], 0.35 °C; in assay [3] it was 0.2 °C; in assay [4], -0.86 °C; in assay [5], 0.29 °C; in assay [6] it was 0.22 °C.

As for `N[C@@H](CC(=O)O)Cn1nnc(-c2ccc(Oc3ncc(Cl)cc3F)cc2)n1`, the ΔTm in assay [1] was 0.91 °C; in assay [2], 0.66 °C; in assay [3] it was -0.24 °C; in assay [4], 0.34 °C; in assay [5] it was 0.49 °C; in assay [6] it was -0.25 °C.

Consider `Cc1cc(CN)cc(C)c1-c1ncn(C)c1-c1cncn1C`, for which the ΔTm in assay [1] is 0.16 °C; in assay [2], -0.16 °C; in assay [3] it was 0.37 °C; in assay [4] it was 0.19 °C; in assay [5] it was 0.11 °C; in assay [6], -0.37 °C.

With `Cc1cc(CN(CC(=O)Nc2ccc(Cl)cc2Cl)C2CCCCC2)ccc1OCC(=O)O`, the ΔTm in assay [1] is -1.67 °C; in assay [2], -2.21 °C; in assay [3] it was -0.47 °C; in assay [4], -3.13 °C; in assay [5] it was -1.06 °C; in assay [6], -2 °C.

For `O=C(O)[C@]1(Cc2cccc(Nc3nccs3)n2)CC[C@@H](Oc2cccc(Cl)c2F)CC1`, the ΔTm in assay [1] amounted to 17.2 °C; in assay [2], 5.36 °C; in assay [3] it was 1.53 °C; in assay [4], 8.49 °C; in assay [5], 1.32 °C; in assay [6], 25.4 °C.

For `CS(=O)(=O)NCC[C@H](NC(=O)c1cncc2c1cnn2-c1ccc(F)cc1)c1ccnc(S(C)(=O)=O)c1`, the ΔTm in assay [1] is -0.12 °C; in assay [2], -0.17 °C; in assay [3] it was 0.57 °C; in assay [4], -1.34 °C; in assay [5] it was 0.26 °C; in assay [6], 0.06 °C.

Turning to `COc1cc2ncnc(N[C@H](C)c3ccccc3)c2cc1OC1CCN(S(C)(=O)=O)CC1`, the ΔTm in assay [1] came out at 1.29 °C; in assay [2], 0.54 °C; in assay [3], 0.38 °C; in assay [4], 0.09 °C; in assay [5], 0.1 °C; in assay [6] it was 0.05 °C.

For the molecule `CCOC(=O)N1CCC(CN(Cc2ccc(Cl)cc2)Cc2ccc([N+](=O)[O-])s2)C1` (stereo not given), the ΔTm in assay [1] is 0.47 °C; in assay [2] it was 0.83 °C; in assay [3], 1.17 °C; in assay [4] it was -0.64 °C; in assay [5], 0.21 °C; in assay [6], -0.41 °C.

For the molecule `CC(C)(c1ccc(OCc2cccc(COc3ccc(C(=N)N)cc3)c2)cc1)c1ccc(O[C@@H]2O[C@H](C(=O)O)[C@@H](O)[C@H](O)[C@H]2O)cc1`, the ΔTm in assay [1] was -2.82 °C; in assay [2] it was -1.86 °C; in assay [3], -5.29 °C; in assay [4], -4.59 °C; in assay [5] it was -6.63 °C; in assay [6], -5.6 °C.
